Among all 65,000 compounds or so, about 2,100 (3.2%) showed an effect of 50% or more. The median lay at about -52%. Shown is part of a subset that was picked to be rich in strong results.
Tested on: Plasmodium falciparum
Assay: Screen against P. falciparum Asexual Blood Stage (ABS), at 5uM
Assay type: functional, Dd2
Settings: tested at 5 uM

SMILES	INHIBITION [%]
CC(C)Cc1cc(-c2cc(-c3ccc[nH]3)nc(N)c2C#N)n[nH]1	61.3
Nc1ncc(-c2ccc(C(F)(F)F)cc2)c(C2CCCNC2)n1 (configuration not stated)	70.9
Cc1ccc(CNC(c2ccccc2)c2nccn2C)cc1 (configuration not stated)	-267
Cn1cnnc1C1CCCN(C(=O)NCCCn2cccn2)C1 (configuration not stated)	-205
O=C1NC(c2ccccc2)=N[C@@]12CC[C@@H]1CN(Cc3ccccc3)C[C@@H]12	42.6
c1ccc(-c2cc(CNCCN3CCOCC3)c3nnnn3c2)cc1	-57.2
COc1c(CNC2CCCOc3ccccc32)c(C(C)C)nn1C (configuration not stated)	52.2
CCn1cc(CNC(=O)CCn2ncc3c(Cl)cccc32)cn1	-21.7
Cc1nnc(NCc2ccccc2F)c(C#N)c1C	64.4
N#Cc1ccnc(NCc2cc3n(n2)CCCN(C(=O)C2CCC2)C3)c1	-89.1
CCOc1ccc(Cl)cc1CNCCCn1ccnc1	52.8
Cn1nc2c(cc1=O)CN(CCOc1ccccc1C#N)CC2	0.73
CCn1cc(CNC(=O)CC(C)C)cn1	-153
CC(C)(C)c1nc(CN2CCC(c3nc4cc(Cl)ccc4o3)CC2)no1	-67.9
O=C(N[C@]12CC1CN(C(=O)c1ccco1)C2)c1cccc(F)c1 (some centres not stated)	27.4
NC(=O)C1CCN(C(=O)NC2CCN(CC3CCCC3)C2)CC1 (configuration not stated)	-53.5
C[C@@H](O)[C@H](NC(=O)c1csc2nc(-c3ccccc3F)cn12)C(N)=O	-41.1
COc1ccc(CNCc2ccnc(N3CCCCC3)c2)cc1OC	-9.72
CNCCCNc1nc(C2CCCC2)nc2c1cnn2C	-38.7
CCn1nc(C)c(C(=O)N2CCC(Nc3ccc(C)nn3)CC2)c1C	-18.1
CCC(NCc1ccccc1)c1ccccc1OCC(=O)NC (configuration not stated)	65.6
CN(Cc1ccco1)C1CCC12CCN(C(=O)c1ccnnc1)CC2 (configuration not stated)	53.3

SMILES	INHIBITION [%]
Cc1ccc(C)c(S(=O)(=O)N2CCN(C)C3(CCC(=O)N(C)CC3)C2)c1 (configuration not stated)	-107
Cc1cc(C(=O)N2CC[C@@]3(O)CCN(S(C)(=O)=O)C[C@H]3C2)c(C)n1C	-156
CC1CN(C)CCN1C(=O)c1ccn(-c2cccc(F)c2)n1 (configuration not stated)	-38.4
O=C(C1CCOC1)N1CC2(CCN(c3ccccc3)C2)C1 (configuration not stated)	-3.52
CC(=O)N1[C@H](CN(C)C)C[C@@H]2CN(C(=O)c3ccsc3)CC[C@@H]21	-108
Cc1ccc2[nH]c(CN3CC[C@@H](N4CCN(C)CC4)[C@H](O)C3)c(C)c2c1	-41.6
Brc1cccnc1OC1CCNCC1	35.5
CNS(=O)(=O)c1cccc(C(C)NCc2ccccc2)c1 (configuration not stated)	59.4
CC(=O)N1CCCC2(C1)CN(C(=O)C1CCCCC1)CCO2 (configuration not stated)	-104
CCN(CC)c1ccc2ccc(C(=O)NC3CC3)cn12	-34.9
Cc1cccc(CN2CCCC2c2cncc(Nc3nncs3)n2)c1 (configuration not stated)	52.5
Cn1cc(N2CC3(CCN(Cc4ccsc4)CC3)OCC2=O)cn1	-22.1
COCc1nn(CC2CC2)c2c1CN(Cc1cccs1)CC2	50
COCC1CN(C(=O)COc2ccccc2)Cc2ncn(C)c21 (configuration not stated)	-14.4
CN(C)c1ncccc1CNC(=O)N1CCCC1CN1CCCC1 (configuration not stated)	-122
O=C(c1cc[nH]n1)N1CCc2onc(COc3cccnc3)c2C1	-33.4
O=C(c1ccc[nH]1)N1CCn2cc(Cn3cccn3)nc2C1	-68.4
CNC(=O)c1cc(NC(=O)NCC2CCS(=O)(=O)C2)ccc1OC (configuration not stated)	-116
COc1cccc(N2CCN(CCC(=O)NC3CCCCC3)CC2)c1	-28.7
Cc1nc(CN2CC[C@H](OCC3CC3)[C@@H]2Cc2cccnc2)cs1	60.4
Cc1cc(C(=O)N2CCc3ncnc(-c4cnn(C)c4)c3CC2)c(C)o1	-23.2
Fc1ccc(CN2CCCCC2Cn2cncn2)c2ncccc12 (configuration not stated)	65.8

SMILES	INHIBITION [%]
Cn1cc([C@@H]2CN(S(C)(=O)=O)C[C@H]2N)c2ccncc21	16.8
CNS(=O)(=O)c1cccc(C(C)NCc2ccc(C)o2)c1 (configuration not stated)	23.3
Cc1cc(-c2cnc(N3CCN(C)CC3)nc2C(C)C)on1	52.5
CC(NC(=O)NCCCN(C)S(C)(=O)=O)c1ccc(Cl)cc1 (configuration not stated)	-42.6
CN(C)CCOCC1CN(Cc2ccsc2)Cc2ccnn2C1 (configuration not stated)	38.6
Cc1n[nH]cc1CNC1CCN(c2ccccc2)CC1	-20.1
COc1ccc(Oc2ncccc2C(F)(F)F)cc1CN1CCCC1	32.5
CN(C)C(=O)c1cccc(CN2CCN(CCO)CC2)c1	61
COCCN(CC1CCCN(C2Cc3ccccc3C2)C1)C(=O)COC (configuration not stated)	39.5
Cc1cc(C)n(CC(C)Nc2nc(C)nc3c2CCNC3)n1 (configuration not stated)	2.63
CCOC(=O)[C@H]1[C@@H](O)C(=O)N(C)C12CCN(C(=O)c1ccccc1)CC2	-32.3
O=C1N(Cc2cccnc2)CCC12CCCN(c1ncccn1)C2 (configuration not stated)	-123
Fc1ccc(CN2CCCN(Cc3cscn3)CC2)cc1	43.6
c1cc(CN2CCCC3(COCCN(Cc4c[nH]nn4)C3)C2)cs1 (configuration not stated)	27.7
O=C(COc1ccc2c(c1)CCC2)NS(=O)(=O)c1cncc(Br)c1	-108
CNc1cc(-c2ccc(COCCN)cc2)c2cc[nH]c2n1	2.35
CC(C)c1nnc2n1CCN(C(=O)Cc1csc(C(C)(C)C)n1)C2	20.2
Cc1ccccc1OCC1CCCN(C(=O)CN(C)C2CCNCC2)C1 (configuration not stated)	57.5
Cc1oc(C)c(C(=O)NCc2ccccc2S(=O)(=O)N(C)C)c1C	-57.1
COCCOCC(=O)N1C[C@@H]2CC[C@H](Oc3ccccc3)[C@@H]2C1	-114
COCc1cn([C@@H]2c3ccccc3C3(CCNCC3)[C@H]2O)nn1	-24.9
CC(C)c1nsc(N2CCCOCC2)n1	-47.6

SMILES	INHIBITION [%]
CCCS(=O)(=O)N1CCC2(CC1)CN(C(=O)N(C)C)c1ccccc12	-7.36
c1ccc(-c2ncc(CN3CCCCC3CCn3cccn3)cn2)nc1 (configuration not stated)	51
CCCc1nc(N2CCN(Cc3ccccn3)CC2)c2cnn(C)c2n1	19.2
Cc1cc2n(n1)CC(CNC1CCN(CCc3ccccc3)CC1)CN2 (configuration not stated)	68.6
CC(C)c1cc(C(=O)N2CCCC(Cn3cc(CO)nn3)C2)on1 (configuration not stated)	-137
O=C(C1=CCCC1)N1CCO[C@H]2[C@@H](Oc3ccccn3)CC[C@@H]21	-51.5
CCCc1noc(CN2CCOCC2C)n1 (configuration not stated)	-47.4
COc1cc(-c2cc(NC3CCCC3)nc3[nH]ccc23)nc(N)n1	62.5
Cc1cc(CN2CCC(C3CCN(CC(C)C)CC3)C2)[nH]n1 (configuration not stated)	-10.5
Cc1ccc(CN(Cc2c[nH]cn2)C2CC(C)(C)NC(C)(C)C2)o1	-50.8
COc1ccc2cc(CNCc3c(C)nn(C)c3N(C)C)ccc2c1	18.6
Cc1cccc(CN2CCC3(CCCN(C(=O)N(C)C)C3)C2=O)n1 (configuration not stated)	-86.4
CN(C)CC1(O)CCN(Cc2cnc3c(-c4ccccc4)cnn3c2)C1 (configuration not stated)	65
CCN(CC1CCOC1)S(=O)(=O)Cc1cc(Cl)ccc1OC (configuration not stated)	59.1
Cc1nc(N2CCCC2)nc2c1CN(C(=O)N1CCOCC1)CC2	-70.2
CCOc1nnc(CN2CCN(CCOC)C(C)C2)s1 (configuration not stated)	1.7
Cc1ccccc1C(=O)Nc1ccc(OC2CCN(C)CC2)cc1	-41.5
CN(C)CC1CSCCCN1S(=O)(=O)c1ccc(C(F)(F)F)cc1 (configuration not stated)	60.7
Cc1ccc(C2CN(c3nnc(C(F)F)s3)CCO2)c(C)c1 (configuration not stated)	-42.4
O=C(O)CCC(=O)N1CCN(CC2CC2)c2ncccc2C1	-23.3
COCCN1CCCC2(CCN(c3ccsc3)C2=O)C1 (configuration not stated)	16
CC(C)c1cc(NC(=O)c2ccc([S+]([O-])C(C)C)cc2)[nH]n1 (configuration not stated)	-172

SMILES	INHIBITION [%]
c1cnc2c(c1)cc([C@H]1CCCO1)n2CCN1CCCC1	21.4
Cc1occc1C(=O)N1CCCC(c2nncn2C)C1 (configuration not stated)	-65.6
Oc1ccc(CCC2CCCCN2Cc2noc(C3CC3)n2)cc1 (configuration not stated)	-61.9
CCc1nnc(Nc2cccc(C3CCN(CC4CC4)CC3)n2)s1	3.36
OCC1COCCN(Cc2cc(C3CCCCC3)no2)C1 (configuration not stated)	-122
CCc1ccc(CN(C)C(=O)c2cnc3c(c2)nc(N)n3CC)nc1	-20.9
CN1C[C@H](c2ccccc2)[C@H]2CN(C(=O)Cc3ccc(O)cc3)CC[C@H]21	58
COc1cccc(Cn2cc(N3C(=O)CCC3=O)cn2)c1	-83.8
CN(Cc1ccccc1)CC(O)Cn1cnc2ccccc2c1=O (configuration not stated)	-2.56
CCc1nc(C2CCCN2Cc2nc3ccccc3o2)no1 (configuration not stated)	-23.2
COCCCNC(=O)CN1CCC(N2CCN(C)C2=O)CC1	-137
Cc1cccn2cc(C(=O)N3CCCN(CC4CC4)C(C(C)C)C3)nc12 (configuration not stated)	-26.5
NCC1Cc2cc(-c3cncc(C(=O)N4CCCCC4)n3)cc(F)c2O1 (configuration not stated)	51.3
CN1CCN([C@H]2CCN(C(=O)c3cc(Cl)cn3C)C[C@H]2CCCO)CC1	-28.7
Cc1noc(C)c1CN1CCc2ncnc(-c3ccncc3)c2CC1	-104
c1cnc(N2CCOC3(CCN(CC4CCOC4)CC3)C2)nc1 (configuration not stated)	-13
CN(C)C1CCC2(CCN(Cc3nccn3C)CC2)c2ccccc21 (configuration not stated)	24.3
Cn1cc(CN2C[C@@H]3COC[C@]3(COCC3CC3)C2)cn1	-11.4
Cc1cccc(N2CC[C@H]3[C@H](CO[C@@H]3CN(C)Cc3ccco3)C2)n1	7.29
